Data: the supplement of paper PMC13094657
± gives the standard deviation of the averaged measurements.

Columns and labels:
MDA-MB-231 [1] = test: cell viability relative to vehicle unstimulated control (fraction); higher = more viable cells; conditions: pre-treatment time: 18 h then 24 h IFNg/TNF
MDA-MB-231 [2] = test: kynurenine production, fold change vs DMSO IFNg/TNF control; higher = more kynurenine produced (less inhibition); conditions: pre-treatment time: 18 h then 24 h IFNg/TNF
In short: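 In 96-well plates, MDA-MB-231 cells (7 × 10^4/well) were given 24 h to settle, pre-treated for 18 h with each natural product in 0.1% DMSO, and stimulated for 24 h with IFNγ (1 U/ml) and TNF (6.25 ng/ml) at 37°C. Supernatants were processed with trichloroacetic acid and p-dimethylaminobenzaldehyde and read at 492 nm against 0–100 μM standards. In the first screening round, kynurenine production, as fold change over same-plate cytokine-stimulated vehicle wells, was averaged over duplicate plates.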
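Wherever cell viability relative to vehicle unstimulated control is given: viability of the cells left after supernatant collection, read with Deep Blue dye added for 4 h, as absorbance at 570 nm minus 600 nm.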

| Compound | cell viability (MDA-MB-231 [1]) | kynurenine production (MDA-MB-231 [2]) |
| --- | --- | --- |
| C=C1C[C@@]23CC[C@H]4[C@@](C)(CCC[C@@]4(C)C(=O)O)[C@@H]2CC[C@]1(O[C@@H]1O[C@@H](CO)[C@@H](O)[C@H](O)[C@@H]1O[C@@H]1O[C@@H](CO)[C@@H](O)[C@H](O)[C@@H]1O)C3 [Steviolbioside] (compound dose: 10 uM) | 0.904 ± 0.19 | 1.05 ± 0.44 |
| CC(=O)O[C@@H]1C[C@@]23C[C@@]24CC[C@H](O[C@@H]2OC[C@H](O)[C@H](O)[C@H]2O)C(C)(C)[C@@H]4CC[C@H]3[C@]2(C)[C@@H](O)[C@]34O[C@H](C[C@@H](C)[C@@H]3[C@@]12C)[C@@H](C(C)(C)O)O4 [Cimiracemoside D] (compound dose: 10 uM) | 1.02 ± 0.086 | 1.16 ± 0.22 |
| C=C[C@@](C)(/C=C/c1ccc(O)cc1)CCC=C(C)C [Bakuchiol] (compound dose: 10 uM) | 0.95 ± 0.037 | 0.736 ± 0.018 |
| C[C@@H]1CC[C@]2(C(=O)O[C@@H]3O[C@H](CO)[C@@H](O)[C@H](O)[C@H]3O)CC[C@]3(C)C(=CC[C@@H]4[C@@]5(C)CC[C@H](O[C@@H]6OC[C@H](O)[C@H](O)[C@H]6O)C(C)(C)[C@@H]5CC[C@]43C)[C@@H]2[C@]1(C)O [Ziyuglycoside I] (compound dose: 10 uM) | 0.947 ± 0.068 | 0.804 ± 0.19 |
| C[C@@]12C[C@@]3(O)O[C@@H](O1)[C@]1(COC(=O)c4ccccc4)[C@@H]3C[C@]12O[C@@H]1O[C@H](COC(=O)c2ccccc2)[C@@H](O)[C@H](O)[C@H]1O [Benzoylpaeoniflorin] (compound dose: 10 uM) | 0.956 ± 0.034 | 0.893 ± 0.11 |
| CC(CCC(OC1OC(CO)C(O)C(O)C1OC1OC(CO)C(O)C(O)C1O)C(C)(C)O)C1CCC2(C)C3CC=C4C(CCC(OC5OC(CO)C(O)C(O)C5O)C4(C)C)C3(C)C(O)CC12C (configuration not stated) [Mogroside III-E] (compound dose: 10 uM) | 1.08 ± 0.013 | 0.996 ± 0.3 |
| CC(C)=CCC[C@](C)(O)[C@H]1CC[C@]2(C)[C@@H]1[C@H](O)C[C@@H]1[C@@]3(C)CC[C@H](O)C(C)(C)[C@@H]3[C@@H](O[C@@H]3O[C@H](CO)[C@@H](O)[C@H](O)[C@H]3O[C@@H]3O[C@@H](C)[C@H](O)[C@@H](O)[C@H]3O)C[C@]12C [Ginsenoside Rg2] (compound dose: 10 uM) | 1.01 ± 0.095 | 0.974 ± 0.061 |
| COC(=O)C1=CO[C@@H](O[C@@H]2O[C@H](CO)[C@@H](O)[C@H](O)[C@H]2O)[C@@H]2[C@H](C)O[C@@H](O)C[C@H]12 [Morroniside] (compound dose: 10 uM) | 1.015 ± 0.0011 | 1.22 ± 0.21 |
| C[C@H]1COC2=C1C(=O)C(=O)c1c2ccc2c1CCCC2(C)C [Cryptotanshinone] (compound dose: 10 uM) | 0.885 ± 0.048 | 0.3818 ± 0.0038 |
| C[C@@H]1C[C@@H]([C@@H](O)C(C)(C)O)O[C@H]2C[C@@]3(C)C(=C12)C[C@H](O)[C@H]1[C@@]2(C)CCC(=O)C(C)(C)[C@@H]2CC[C@@]13C [Alisol F] (compound dose: 10 uM) | 0.991 ± 0.032 | 0.848 ± 0.048 |
| O=C(O)C1=CO[C@@H](O[C@@H]2O[C@H](CO)[C@@H](O)[C@H](O)[C@H]2O)[C@@H]2C(CO)=CC[C@H]12 [Geniposidic acid] (compound dose: 10 uM) | 1.02 ± 0.015 | 0.715 ± 0.065 |
| CCCCCCCCCCCCCC(=O)O[C@@]12[C@H](O)[C@@H](C)[C@@]3(O)[C@@H](C=C(CO)C[C@]4(O)C(=O)C(C)=C[C@@H]34)[C@H]1C2(C)C [Phorbol 13-myristate] (compound dose: 10 uM) | 1.03 ± 0.065 | 0.635 ± 0.081 |
| CC(C)=CCC[C@H](C)CC=O [(S)-(-)-Citronellal] (compound dose: 10 uM) | 1.04 ± 0.05 | 1.14 ± 0.18 |
| C=C(C)[C@@H]1CC[C@]2(C)CC[C@]3(C)[C@H](CC[C@@H]4[C@@]5(C)CC[C@H](O)C(C)(C)[C@@H]5CC[C@]43C)[C@@H]12 [Lupeol] (compound dose: 2 uM) | 0.861 ± 0.041 | 0.921 ± 0.085 |
| C=C1CC[C@@H]2[C@](C)(COC(=O)CCC(=O)O)[C@H](OC(=O)CCC(=O)O)CC[C@@]2(C)[C@@H]1/C=C/C1=CCOC1=O [Kalii Dehydrographolidi Succinas] (compound dose: 2 uM) | 1.08 ± 0.13 | 1.2675 ± 0.00049 |
| C=C1CC[C@@H]2[C@](C)(CO)[C@H](O)CC[C@@]2(C)[C@@H]1C/C=C1/C(=O)OC[C@H]1O [Andrographolide] (compound dose: 10 uM) | 0.98 ± 0.018 | 0.534 ± 0.15 |
